Reference: PubChem BioAssay (NCI)
The panel holds about 79,000 compounds, 15% with a hit somewhere; the sample as a whole holds those more often. Values without a mark were called inactive. Cut-off read from the data, not from the text of the source: active = growth inhibition above about 70%; inactive = the rest. Where a SMILES comes first, the peptide text is derived from it. [ ]: non-standard residue; d: D form. The star is where a group is joined. Phe(4-NO2) = N[CH](Cc1ccc([N+](=O)[O-])cc1)C(=O)O; Boc = CC(C)(C)OC(=O)*; OtBu = CC(C)(C)O*

Assay: NCI Yeast Anticancer Drug Screen. Data for the sgs1 mgt1 strain (AID 161);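 note: 0% = growth of cultures given vehicle only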
Settings: S. cerevisiae sgs1 mgt1 strain, at 50.0 µM, stronger effect = higher value
Summary of the method: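 Inhibition of yeast growth, normalised to vehicle-treated controls, is reported for a strain bearing genetic alterations in DNA damage repair.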

Q: For `COC1CC2CC1C1COCC21` (stereo not drawn), which growth inhibition is on record?
A: -19.9%

Q: With `CC(=O)NC(CCC(=O)OC(C)(C)C)C(=O)NC(CCC(=O)OC(C)(C)C)C(=O)NC(Cc1ccc([N+](=O)[O-])cc1)C(=O)NC(CCCCNC(=O)OC(C)(C)C)C(=O)NC(CCCCNC(=O)OC(C)(C)C)C(=O)NCC(=O)O` (stereo not drawn) (Ac-E(OtBu)E(OtBu)[Phe(4-NO2)]K(Boc)K(Boc)G-OH; configuration not given here) as the compound, how does the growth inhibition read?
A: -22.6%

Q: For `COC(=O)c1nnn(CCc2c[nH]c3ccccc23)c1C(=O)OC`, which growth inhibition is on record?
A: -11.3%

Q: With `O=c1ccn2c(n1)OC1CC2OC1COC(c1ccccc1)(c1ccccc1)c1ccccc1` (stereo not drawn) as the compound, how does the growth inhibition read?
A: 12.2%

Q: For `O=C(C(=NC12CC3CC(CC(C3)C1)C2)NNc1ccc([N+](=O)[O-])cc1[N+](=O)[O-])C(Br)C(=O)c1ccccc1` (stereo not drawn), which growth inhibition is on record?
A: 56.2%

Q: For `O=C1CC(c2ccccc2)=NN1c1ccccc1`, which growth inhibition is on record?
A: -5.55%

Q: Which growth inhibition does the source give for `COCCNC(=O)/C=C\C(=O)O` here?
A: -2.95%

Q: For `C=CCCCC1CCCNC1=O` (stereo not drawn), which growth inhibition is on record?
A: -8.2%

Q: Which growth inhibition does the source give for `O=C(NC(=O)c1c(F)cccc1F)Nc1ccc(C(O)(C(F)(F)F)C(F)(F)F)cc1` here?
A: 10.2%

Q: For `Nc1nc(-c2ccc(F)cc2)cc(-c2cc(-c3ccc(F)cc3)nc(N)n2)n1`, which growth inhibition is on record?
A: -20.9%

Q: Which growth inhibition does the source give for `CCc1cccc(CC)c1N(C(C)=O)C(C)=O` here?
A: -11.7%

Q: With `O=[N+]([O-])c1ccc(CSc2ncnc3c2ncn3C2OC(CO)C(O)C2O)cc1` (stereo not drawn) as the compound, how does the growth inhibition read?
A: 9.5%

Q: With `c1ccc(N2CCN(C(c3cccs3)N3CCN(c4ccccc4)CC3)CC2)cc1` as the compound, how does the growth inhibition read?
A: 0.8%

Q: With `CN(C)CCNC(=O)c1cccc2c(Nc3ccc(S(N)(=O)=O)cc3)c3ccccc3nc12` as the compound, how does the growth inhibition read?
A: -43.1%

Q: Which growth inhibition does the source give for `CCCCCCCCCCN(CCCCCCCCCC)C(C)C(O)c1ccc2cc(Br)c3ccccc3c2c1` (stereo not drawn) here?
A: -15.8%

Q: With `CCOC(=O)C1=CC(=O)CC(C)(C)O1` as the compound, how does the growth inhibition read?
A: -1.65%

Q: With `CCOc1ccc(Cc2ccc3c(c2)OCO3)cc1C` as the compound, how does the growth inhibition read?
A: -7.55%

Q: Which growth inhibition does the source give for `COc1ccccc1C1(CBr)OCCO1` here?
A: 6.55%

Q: Which growth inhibition does the source give for `N#CC(NCCCNC(C#N)c1ccccc1)c1ccccc1` (stereo not drawn) here?
A: -4.6%

Q: For `COC(=O)c1nc(=S)[nH]c(C(=O)OC)c1C(=O)c1ccccc1`, which growth inhibition is on record?
A: -27.4%

Q: For `COc1ccc(CCO)cc1`, which growth inhibition is on record?
A: -15.9%

Q: Which growth inhibition does the source give for `CC(C)[C@H]1CC[C@@](C)(C(=O)O)C1` here?
A: 15.2%

Q: For `N#C/C(=C\c1c(Cl)cccc1Cl)c1ccc([N+](=O)[O-])cc1`, which growth inhibition is on record?
A: 16%

Q: For `Cc1c(C(=O)CSc2nc3ccccc3c(=O)n2-c2ccccc2)c(=O)n(-c2ccccc2)n1C`, which growth inhibition is on record?
A: -18.1%

Q: With `C[N+](C)(C)CCC(=O)N1C/C(=C\c2ccccc2)C(=O)/C(=C/c2ccccc2)C1` as the compound, how does the growth inhibition read?
A: -34.1%

Q: With `O=C(CCc1ccccc1CO)NCCc1ccccc1` as the compound, how does the growth inhibition read?
A: -18.1%

Q: With `O=C1CS(=O)(=O)c2ccccc21` as the compound, how does the growth inhibition read?
A: 1.5%

Q: For `CSc1ccc(NC(=O)Oc2ccc(NC(C)=O)cc2)cc1`, which growth inhibition is on record?
A: 6.05%

Q: For `CCOC(=O)N/N=C(\Cc1ccccc1)OCC`, which growth inhibition is on record?
A: 8.45%

Q: For `COC(=O)C1=NOC(Cc2ccccc2)C1` (stereo not drawn), which growth inhibition is on record?
A: 0.15%

Q: With `C=CCOC(=O)CCC(=O)OCC=C` as the compound, how does the growth inhibition read?
A: -4.65%

Q: With `CCN(CC)Cc1c(C)cccc1O` as the compound, how does the growth inhibition read?
A: -27.8%

Q: Which growth inhibition does the source give for `COc1cccc(N=NN2CCCC2)c1` here?
A: 17.8%

Q: Which growth inhibition does the source give for `CCOCCC(C)(OCC)OCC` here?
A: -7%

Q: For `COC(=O)/C(=C\c1ccc(N(CCC#N)CCC#N)cc1)NC(=O)c1cc([N+](=O)[O-])ccc1Cl`, which growth inhibition is on record?
A: -16.1%

Q: Which growth inhibition does the source give for `COc1ccc(N2C(=O)/C(=C/c3ccc(N(CCC#N)CCC#N)cc3C)N=C2c2cc([N+](=O)[O-])ccc2Cl)cc1` here?
A: 1.5%

Q: For `O=[N+]([O-])c1cccc2c1ccc1nonc12`, which growth inhibition is on record?
A: 2.55%

Q: Which growth inhibition does the source give for `CCOc1cc(/C=N/NC(=O)N(c2ccccc2)c2ccccc2)ccc1O` here?
A: 25.6%

Q: Which growth inhibition does the source give for `CC(NN(C)C(=S)Nc1ccccc1)c1ccccn1` (stereo not drawn) here?
A: -9.15%

Assay: NCI Yeast Anticancer Drug Screen. Data for the cln2 rad14 strain (AID 165);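 note: 0% = growth equal to vehicle treated cultures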
Settings: S. cerevisiae cln2 rad14 strain, at 50.0 µM, stronger effect = higher value
Summary of the method: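 cln2 rad14 yeast strain; compound exposure; growth inhibition read vs vehicle controls.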

Q: Which growth inhibition does the source give for `COC1CC2CC1C1COCC21` (stereo not drawn) here?
A: -12.4%

Q: Which growth inhibition does the source give for `CC(=O)NC(CCC(=O)OC(C)(C)C)C(=O)NC(CCC(=O)OC(C)(C)C)C(=O)NC(Cc1ccc([N+](=O)[O-])cc1)C(=O)NC(CCCCNC(=O)OC(C)(C)C)C(=O)NC(CCCCNC(=O)OC(C)(C)C)C(=O)NCC(=O)O` (stereo not drawn) (Ac-E(OtBu)E(OtBu)[Phe(4-NO2)]K(Boc)K(Boc)G-OH; configuration not given here) here?
A: 13.4%

Q: Which growth inhibition does the source give for `COC(=O)c1nnn(CCc2c[nH]c3ccccc23)c1C(=O)OC` here?
A: -11.6%

Q: With `O=c1ccn2c(n1)OC1CC2OC1COC(c1ccccc1)(c1ccccc1)c1ccccc1` (stereo not drawn) as the compound, how does the growth inhibition read?
A: -17.4%

Q: With `O=C(C(=NC12CC3CC(CC(C3)C1)C2)NNc1ccc([N+](=O)[O-])cc1[N+](=O)[O-])C(Br)C(=O)c1ccccc1` (stereo not drawn) as the compound, how does the growth inhibition read?
A: 3.25%

Q: Which growth inhibition does the source give for `O=C1CC(c2ccccc2)=NN1c1ccccc1` here?
A: 9.5%

Q: Which growth inhibition does the source give for `COCCNC(=O)/C=C\C(=O)O` here?
A: -49.4%

Q: With `C=CCCCC1CCCNC1=O` (stereo not drawn) as the compound, how does the growth inhibition read?
A: 8.1%

Q: With `O=C(NC(=O)c1c(F)cccc1F)Nc1ccc(C(O)(C(F)(F)F)C(F)(F)F)cc1` as the compound, how does the growth inhibition read?
A: 24.1%

Q: With `Nc1nc(-c2ccc(F)cc2)cc(-c2cc(-c3ccc(F)cc3)nc(N)n2)n1` as the compound, how does the growth inhibition read?
A: -2%

Q: For `CCc1cccc(CC)c1N(C(C)=O)C(C)=O`, which growth inhibition is on record?
A: -8.85%

Q: For `O=[N+]([O-])c1ccc(CSc2ncnc3c2ncn3C2OC(CO)C(O)C2O)cc1` (stereo not drawn), which growth inhibition is on record?
A: -7.35%

Q: With `c1ccc(N2CCN(C(c3cccs3)N3CCN(c4ccccc4)CC3)CC2)cc1` as the compound, how does the growth inhibition read?
A: -4.15%

Q: With `CN(C)CCNC(=O)c1cccc2c(Nc3ccc(S(N)(=O)=O)cc3)c3ccccc3nc12` as the compound, how does the growth inhibition read?
A: 17.9%

Q: For `CCCCCCCCCCN(CCCCCCCCCC)C(C)C(O)c1ccc2cc(Br)c3ccccc3c2c1` (stereo not drawn), which growth inhibition is on record?
A: -16.9%

Q: With `CCOC(=O)C1=CC(=O)CC(C)(C)O1` as the compound, how does the growth inhibition read?
A: -5.75%

Q: For `CCOc1ccc(Cc2ccc3c(c2)OCO3)cc1C`, which growth inhibition is on record?
A: -13.2%

Q: For `COc1ccccc1C1(CBr)OCCO1`, which growth inhibition is on record?
A: -5.4%

Q: Which growth inhibition does the source give for `N#CC(NCCCNC(C#N)c1ccccc1)c1ccccc1` (stereo not drawn) here?
A: -23.7%

Q: With `COC(=O)c1nc(=S)[nH]c(C(=O)OC)c1C(=O)c1ccccc1` as the compound, how does the growth inhibition read?
A: 36%

Q: With `COc1ccc(CCO)cc1` as the compound, how does the growth inhibition read?
A: -10.2%

Q: With `CC(C)[C@H]1CC[C@@](C)(C(=O)O)C1` as the compound, how does the growth inhibition read?
A: 5.8%

Q: Which growth inhibition does the source give for `N#C/C(=C\c1c(Cl)cccc1Cl)c1ccc([N+](=O)[O-])cc1` here?
A: -4.45%

Q: Which growth inhibition does the source give for `Cc1c(C(=O)CSc2nc3ccccc3c(=O)n2-c2ccccc2)c(=O)n(-c2ccccc2)n1C` here?
A: 37.7%

Q: With `C[N+](C)(C)CCC(=O)N1C/C(=C\c2ccccc2)C(=O)/C(=C/c2ccccc2)C1` as the compound, how does the growth inhibition read?
A: 8.75%

Q: Which growth inhibition does the source give for `O=C(CCc1ccccc1CO)NCCc1ccccc1` here?
A: 7.8%

Q: Which growth inhibition does the source give for `O=C1CS(=O)(=O)c2ccccc21` here?
A: -13.3%

Q: With `CSc1ccc(NC(=O)Oc2ccc(NC(C)=O)cc2)cc1` as the compound, how does the growth inhibition read?
A: 14.4%

Q: Which growth inhibition does the source give for `CCOC(=O)N/N=C(\Cc1ccccc1)OCC` here?
A: 13.7%

Q: With `COC(=O)C1=NOC(Cc2ccccc2)C1` (stereo not drawn) as the compound, how does the growth inhibition read?
A: -35.4%

Q: Which growth inhibition does the source give for `C=CCOC(=O)CCC(=O)OCC=C` here?
A: -15.4%

Q: Which growth inhibition does the source give for `CCN(CC)Cc1c(C)cccc1O` here?
A: -49.5%

Q: With `COc1cccc(N=NN2CCCC2)c1` as the compound, how does the growth inhibition read?
A: 20.1%

Q: Which growth inhibition does the source give for `CCOCCC(C)(OCC)OCC` here?
A: 15.7%

Q: With `COC(=O)/C(=C\c1ccc(N(CCC#N)CCC#N)cc1)NC(=O)c1cc([N+](=O)[O-])ccc1Cl` as the compound, how does the growth inhibition read?
A: 5.65%

Q: Which growth inhibition does the source give for `COc1ccc(N2C(=O)/C(=C/c3ccc(N(CCC#N)CCC#N)cc3C)N=C2c2cc([N+](=O)[O-])ccc2Cl)cc1` here?
A: -5.55%

Q: Which growth inhibition does the source give for `O=[N+]([O-])c1cccc2c1ccc1nonc12` here?
A: -52.1%

Q: With `CCOc1cc(/C=N/NC(=O)N(c2ccccc2)c2ccccc2)ccc1O` as the compound, how does the growth inhibition read?
A: 12.8%

Q: With `CC(NN(C)C(=S)Nc1ccccc1)c1ccccn1` (stereo not drawn) as the compound, how does the growth inhibition read?
A: -10.8%
